Laboratory results taken from PubChem BioAssay (EPA / NIEHS).
The source made the active and inactive calls. How the source made its calls: active means hit-call score of the fitted dose curve at least 0.9, where 1 is the maximum; inactive means score below 0.9.

Columns and labels:
[1] = target: Transcription factor E2F1 (Homo sapiens) (UniProt Q01094); test: ATG_E2F_CIS: Attagene CIS-FACTORIAL HepG2 Assay for human E2F Transcription Factor 1 (AID 2282935); conditions: HepG2 Attagene cis-reporter, E2F reporter RNA transcripts; actives raise or lower the signal
Chain of Transcription factor E2F1 (Homo sapiens) (Q01094 whole entry, looked up): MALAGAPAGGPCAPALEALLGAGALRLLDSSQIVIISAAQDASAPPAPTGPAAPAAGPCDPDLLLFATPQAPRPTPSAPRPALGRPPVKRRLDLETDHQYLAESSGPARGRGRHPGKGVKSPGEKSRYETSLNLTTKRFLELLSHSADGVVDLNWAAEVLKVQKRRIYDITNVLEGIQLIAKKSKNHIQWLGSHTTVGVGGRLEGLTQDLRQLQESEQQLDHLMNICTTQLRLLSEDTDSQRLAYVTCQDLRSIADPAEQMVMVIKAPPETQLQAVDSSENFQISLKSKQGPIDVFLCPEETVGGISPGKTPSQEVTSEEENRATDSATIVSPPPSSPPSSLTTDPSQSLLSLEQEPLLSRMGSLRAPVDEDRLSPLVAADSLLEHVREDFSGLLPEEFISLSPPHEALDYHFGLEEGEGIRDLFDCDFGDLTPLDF
In short: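 Endogenous E2F1 activity read through cis-promoter reporter units transfected into HepG2. After 24 h compound treatment, reporter mRNA measured by RT-PCR, HpaI digestion and capillary electrophoresis. Bidirectional fit versus DMSO.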

[2] = ATG_E_Box_CIS: Attagene CIS-FACTORIAL HepG2 Assay for human Enhancer Box (E-box) (AID 2282936); conditions: HepG2 E-box cis-reporter transcription, actives raise or lower the signal
In short: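 HepG2 cells transiently transfected with multiplexed cis-element reporter units, dosed 24 h; reporter mRNA quantified by RT-PCR, 6-FAM labelling, HpaI digestion and capillary electrophoresis. E-box (USF1) signal fitted bidirectionally vs DMSO.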

[3] = ATG_M_61_CIS: Attagene CIS-FACTORIAL HepG2 Assay for M61 Transcription Factor (Internal Marker) (AID 2282937); conditions: HepG2 Attagene CIS-FACTORIAL M61 internal marker reporter; actives raise or lower the signal
In short: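 HepG2 cells transiently transfected with cis-element-driven multiple reporter transcription units, dosed for 24 h. Reporter mRNA measured by RT-PCR, 6-FAM primer-extension labelling, HpaI digestion and capillary electrophoresis; bidirectional fit versus DMSO baseline.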

[4] = ATG_EGR_CIS: Attagene CIS-FACTORIAL HepG2 Assay for human Early Growth Response 1 (EGR1) (AID 2282938); conditions: HepG2 Attagene CIS-FACTORIAL EGR reporter mRNA; actives raise or lower the signal
In short: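 HepG2 cells transiently transfected with cis-promoter-driven multiplexed reporter transcription units; reporter mRNA measured 24 h after compound dosing by RT-PCR, 6-FAM primer extension, HpaI digestion and capillary electrophoresis. Bidirectional fit versus DMSO baseline.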

[5] = ATG_M_19_CIS: Attagene CIS-FACTORIAL HepG2 Assay for M19 Transcription Factor (Internal Marker) (AID 2282939); conditions: HepG2 Attagene CIS-FACTORIAL M19 internal marker reporter; actives raise or lower the signal
In short: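 In this multiplexed cell assay, transiently transfected HepG2 reporter units report endogenous transcription-factor activity; after 24 hours of treatment, labelled reporter cDNA fragments are quantified by capillary electrophoresis and fitted bidirectionally against DMSO.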

[6] = ATG_ERE_CIS: Attagene CIS-FACTORIAL HepG2 Assay for Estrogen Response Element (ERE) (AID 2282940); conditions: HepG2 ERE cis-reporter, Attagene RNA transcript; actives raise or lower the signal
In short: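 Measuring endogenous transcription factor output, the assay doses transfected HepG2 cells for 24 hours and quantifies reporter transcripts by fluorescent RT-PCR and capillary electrophoresis, with DMSO as baseline.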

[7] = ATG_Ets_CIS: Attagene CIS-FACTORIAL HepG2 Assay for human Erythroblast Transformation Specific (ETS) (AID 2282941); conditions: HepG2 ETS cis-reporter transcription, actives raise or lower the signal
In short: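 HepG2 cells transfected with multiple cis-regulated reporter units measuring endogenous ETS-driven transcription, 24 h after dosing. Reporter mRNA quantified by RT-PCR with capillary electrophoresis; bidirectional fit relative to DMSO.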

[8] = target: Hepatocyte nuclear factor 3-beta (Homo sapiens) (UniProt Q9Y261); test: ATG_FoxA2_CIS: Attagene CIS-FACTORIAL HepG2 Assay for human Forkhead box A2 (FOXA2) (AID 2282942); conditions: HepG2 cis-reporter transcription factor activity, 24 h; actives raise or lower the signal
Chain of Hepatocyte nuclear factor 3-beta (Homo sapiens) (Q9Y261 whole entry, looked up): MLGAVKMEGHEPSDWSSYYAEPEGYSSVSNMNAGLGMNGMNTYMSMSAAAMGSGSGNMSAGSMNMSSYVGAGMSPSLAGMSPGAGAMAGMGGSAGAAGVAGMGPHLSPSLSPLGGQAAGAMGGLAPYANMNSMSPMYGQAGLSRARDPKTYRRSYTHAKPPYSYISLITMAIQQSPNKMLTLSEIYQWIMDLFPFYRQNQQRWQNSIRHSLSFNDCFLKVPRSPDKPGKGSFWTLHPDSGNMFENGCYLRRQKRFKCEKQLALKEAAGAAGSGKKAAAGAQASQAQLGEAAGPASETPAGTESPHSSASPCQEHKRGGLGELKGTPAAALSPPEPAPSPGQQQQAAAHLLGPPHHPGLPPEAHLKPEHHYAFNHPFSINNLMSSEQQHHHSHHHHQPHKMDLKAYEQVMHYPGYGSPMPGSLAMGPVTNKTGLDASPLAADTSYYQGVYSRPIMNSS
In short: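 HepG2 cells transiently transfected with multiple cis-regulated reporter transcription units, dosed for 24 h. Reporter mRNA measured by RT-PCR, 6-FAM labelling, HpaI digestion and capillary electrophoresis; bidirectional fitting against DMSO baseline.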

[9] = ATG_FoxO_CIS: Attagene CIS-FACTORIAL HepG2 Assay for human Forkhead box O (FoxO) (AID 2282943); conditions: HepG2 Attagene cis-reporter, FoxO element, mRNA; actives raise or lower the signal
In short: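 HepG2 cells transiently transfected with cis-element-driven reporter units report endogenous FoxO activity. After 24 h chemical exposure, reporter mRNA quantified by RT-PCR, fluorescent labeling, HpaI digestion and capillary electrophoresis; bidirectional fit versus DMSO.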

[10] = ATG_GATA_CIS: Attagene CIS-FACTORIAL HepG2 Assay for human GATA Binding Protein (AID 2282944); conditions: HepG2 GATA cis-element reporter, Attagene multiplex mRNA; actives raise or lower the signal
In short: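 Measures endogenous transcription factor-driven reporter mRNA in HepG2 cells transiently carrying cis-regulated constructs. 24 h dosing; RNA via oligo(dT) reverse transcription, PCR, HpaI digestion, capillary electrophoresis; fitted relative to DMSO.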

[11] = ATG_GLI_CIS: Attagene CIS-FACTORIAL HepG2 Assay for human Zinc Finger Protein GLI1 (AID 2282945); conditions: HepG2, Attagene cis-factorial reporter mRNA, GLI element; actives raise or lower the signal
In short: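 Transiently transfected HepG2 cells report endogenous transcription factor activity via cis-element-driven reporter units. After 24 h compound exposure, reporter mRNA was measured by RT-PCR with capillary electrophoresis; bidirectional fitting against DMSO baseline.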

[12] = target: Bile acid receptor (Homo sapiens) (UniProt Q96RI1); test: ATG_IR1_CIS: Attagene CIS-FACTORIAL HepG2 Assay for human Nuclear Receptor Subfamily 1 Group H Member 4 (NR1H4), IR1 submotif (AID 2282946); conditions: IR1 reporter transcription, actives raise or lower the signal
Chain of Bile acid receptor (Homo sapiens) (Q96RI1 whole entry, looked up): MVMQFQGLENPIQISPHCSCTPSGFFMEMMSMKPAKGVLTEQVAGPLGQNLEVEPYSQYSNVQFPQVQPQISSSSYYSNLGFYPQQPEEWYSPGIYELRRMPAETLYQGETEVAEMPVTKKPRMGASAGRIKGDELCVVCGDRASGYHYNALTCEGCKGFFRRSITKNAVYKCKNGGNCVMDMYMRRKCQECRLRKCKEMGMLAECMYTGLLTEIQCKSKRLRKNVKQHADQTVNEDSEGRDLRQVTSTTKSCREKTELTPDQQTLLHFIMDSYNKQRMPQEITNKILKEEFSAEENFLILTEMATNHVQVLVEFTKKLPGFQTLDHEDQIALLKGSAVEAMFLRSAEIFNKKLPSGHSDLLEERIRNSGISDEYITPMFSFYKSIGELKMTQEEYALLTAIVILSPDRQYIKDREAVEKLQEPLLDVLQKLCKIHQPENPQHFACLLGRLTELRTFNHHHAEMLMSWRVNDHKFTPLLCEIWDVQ
In short: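 HepG2 cells transiently transfected with multiple cis-promoter-driven reporter units to measure endogenous transcription factor activity; 24 h exposure. Reporter mRNA read by RT-PCR, FAM labelling, HpaI digestion and capillary electrophoresis. Bidirectional fit versus DMSO.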

[13] = ATG_GRE_CIS: Attagene CIS-FACTORIAL HepG2 Assay for human Glucocorticoid Response Elements (GRE) (AID 2282947); conditions: HepG2 GRE cis-reporter, Attagene multiplex mRNA; actives raise or lower the signal
In short: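 Transiently transfected HepG2 cells carrying GRE cis-reporter units (endogenous TF activity) dosed 24 h; reporter mRNA quantified by RT-PCR, 6-FAM labelling, HpaI digestion and capillary electrophoresis. Bidirectional fit versus DMSO baseline.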

[14] = ATG_ISRE_CIS: Attagene CIS-FACTORIAL HepG2 Assay for human Interferon Regulatory Factor 1 (IRF1) binding to an Interferon-Stimulated Response Element (ISRE) (AID 2282948); conditions: HepG2 ISRE cis-reporter (Attagene), mRNA transcription readout; actives raise or lower the signal
In short: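 Transiently transfected HepG2 cells carrying cis-element reporter units, dosed 24 hours. Reporter mRNA quantified by RT-PCR, fluorescent primer extension, HpaI digestion and capillary electrophoresis. Bidirectional fitting relative to DMSO.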

[15] = ATG_M_32_CIS: Attagene CIS-FACTORIAL HepG2 Assay for M32 Transcription Factor (Internal Marker) (AID 2282949); conditions: HepG2 Attagene cis-factorial M32 reporter, mRNA; actives raise or lower the signal;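 further: background control marker of the multiplexed CIS panel rather than a real target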
In short: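 HepG2 cells transiently transfected with multiplexed cis-regulated reporter units, dosed 24 h. Reporter mRNA quantified by RT-PCR, 6-FAM labelling, HpaI digestion and capillary electrophoresis; bidirectional fit vs DMSO.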

[16] = ATG_M_06_CIS: Attagene CIS-FACTORIAL HepG2 Assay for M06 Transcription Factor (Internal Marker) (AID 2282950); conditions: HepG2 Attagene CIS-FACTORIAL M06 internal marker reporter; actives raise or lower the signal
In short: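 One of many multiplexed endpoints: HepG2 reporter mRNA after 24 h dosing, detected by RT-PCR and capillary electrophoresis fluorescence; gain or loss of signal analysed against DMSO.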

[17] = target: Heat shock factor protein 1 (Homo sapiens) (UniProt Q00613); test: ATG_HSE_CIS: Attagene CIS-FACTORIAL HepG2 Assay for human Heat Shock Transcription Factor 1 (HSE) (AID 2282953); conditions: HepG2 HSE cis-reporter, Attagene RNA transcription; actives raise or lower the signal
Chain of Heat shock factor protein 1 (Homo sapiens) (Q00613 whole entry, looked up): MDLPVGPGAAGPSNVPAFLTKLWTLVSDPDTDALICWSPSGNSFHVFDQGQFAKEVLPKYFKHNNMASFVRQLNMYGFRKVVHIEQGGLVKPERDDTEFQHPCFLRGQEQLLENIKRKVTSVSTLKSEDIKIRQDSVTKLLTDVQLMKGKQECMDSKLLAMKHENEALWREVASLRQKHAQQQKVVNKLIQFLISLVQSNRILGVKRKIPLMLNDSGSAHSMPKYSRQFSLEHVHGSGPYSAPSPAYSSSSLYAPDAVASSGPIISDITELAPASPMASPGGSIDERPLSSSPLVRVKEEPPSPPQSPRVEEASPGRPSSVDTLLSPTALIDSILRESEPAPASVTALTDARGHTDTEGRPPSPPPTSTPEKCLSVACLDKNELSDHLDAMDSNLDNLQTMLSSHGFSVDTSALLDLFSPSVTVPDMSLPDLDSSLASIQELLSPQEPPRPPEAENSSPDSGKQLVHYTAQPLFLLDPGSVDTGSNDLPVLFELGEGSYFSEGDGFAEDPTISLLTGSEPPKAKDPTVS
In short: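 Using HepG2 with transfected cis-driven reporter constructs, compound effects on endogenous factor activity are scored as reporter mRNA change at 24 h. Detection: RT-PCR, HpaI digestion, capillary electrophoresis; bidirectional fitting to DMSO.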

[18] = ATG_MRE_CIS: Attagene CIS-FACTORIAL HepG2 Assay for human Metal Responsive Element (MRE) (AID 2282954); conditions: HepG2 MRE cis-reporter transcription, Attagene multiplex; actives raise or lower the signal
In short: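 HepG2 cells transiently transfected with cis-element-driven reporter units; mRNA measured 24 h after dosing. Reporter transcripts quantified by RT-PCR, FAM labelling, HpaI digestion and capillary electrophoresis; bidirectional fit versus DMSO.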

[19] = target: Hypoxia-inducible factor 1-alpha (Homo sapiens) (UniProt Q16665); test: ATG_HIF1a_CIS: Attagene CIS-FACTORIAL HepG2 Assay for human Hypoxia Inducible Factor 1 (HIF1A) (AID 2282951); conditions: HepG2 Attagene cis-factorial HIF1a reporter transcription; actives raise or lower the signal
Chain of Hypoxia-inducible factor 1-alpha (Homo sapiens) (Q16665 whole entry, looked up): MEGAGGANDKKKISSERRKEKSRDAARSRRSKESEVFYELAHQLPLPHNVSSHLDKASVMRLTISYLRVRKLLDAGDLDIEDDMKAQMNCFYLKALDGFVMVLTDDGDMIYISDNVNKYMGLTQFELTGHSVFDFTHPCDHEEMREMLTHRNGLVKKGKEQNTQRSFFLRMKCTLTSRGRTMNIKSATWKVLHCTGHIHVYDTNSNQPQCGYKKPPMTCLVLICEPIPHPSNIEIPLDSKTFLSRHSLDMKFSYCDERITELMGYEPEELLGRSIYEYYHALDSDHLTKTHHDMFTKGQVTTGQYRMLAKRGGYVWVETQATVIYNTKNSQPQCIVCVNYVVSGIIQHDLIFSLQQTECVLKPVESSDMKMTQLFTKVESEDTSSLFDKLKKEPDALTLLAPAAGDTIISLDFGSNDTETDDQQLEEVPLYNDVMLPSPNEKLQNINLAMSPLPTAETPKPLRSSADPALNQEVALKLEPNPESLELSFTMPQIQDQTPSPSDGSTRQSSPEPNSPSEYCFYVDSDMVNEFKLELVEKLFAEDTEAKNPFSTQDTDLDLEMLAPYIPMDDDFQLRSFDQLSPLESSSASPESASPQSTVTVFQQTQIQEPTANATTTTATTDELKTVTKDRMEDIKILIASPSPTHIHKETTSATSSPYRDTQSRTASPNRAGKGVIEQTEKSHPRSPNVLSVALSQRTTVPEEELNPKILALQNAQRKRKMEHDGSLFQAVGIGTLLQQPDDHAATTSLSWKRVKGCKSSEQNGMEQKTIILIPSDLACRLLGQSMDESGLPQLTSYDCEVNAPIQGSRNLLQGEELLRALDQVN
In short: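 HepG2 cells transiently transfected with multiplexed cis-promoter reporter units; reporter mRNA read 24 h after dosing by RT-PCR, 6-FAM primer-extension labelling, HpaI digestion and capillary electrophoresis. Bidirectional fit versus DMSO baseline.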

[20] = target: Hepatocyte nuclear factor 6 (Homo sapiens) (UniProt Q9UBC0); test: ATG_HNF6_CIS: Attagene CIS-FACTORIAL HepG2 Assay for human Hepatocyte Nuclear Factor 6 (HNF6) (AID 2282952); conditions: HepG2 Attagene cis-factorial HNF6 reporter transcription; actives raise or lower the signal
Chain of Hepatocyte nuclear factor 6 (Homo sapiens) (Q9UBC0 whole entry, looked up): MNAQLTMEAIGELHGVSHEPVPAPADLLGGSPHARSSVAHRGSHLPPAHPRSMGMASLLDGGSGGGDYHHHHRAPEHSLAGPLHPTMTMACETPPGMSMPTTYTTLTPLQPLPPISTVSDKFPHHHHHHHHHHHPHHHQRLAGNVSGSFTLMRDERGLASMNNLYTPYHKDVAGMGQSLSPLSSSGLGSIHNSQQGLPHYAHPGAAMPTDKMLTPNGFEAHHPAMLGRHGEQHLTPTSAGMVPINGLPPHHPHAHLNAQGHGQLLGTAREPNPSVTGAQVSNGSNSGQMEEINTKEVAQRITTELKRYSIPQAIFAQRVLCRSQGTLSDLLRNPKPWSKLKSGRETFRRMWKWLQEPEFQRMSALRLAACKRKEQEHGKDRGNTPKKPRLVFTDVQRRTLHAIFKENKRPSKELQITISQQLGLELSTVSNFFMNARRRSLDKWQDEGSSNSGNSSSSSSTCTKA
In short: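 HepG2, transient MRTU transfection (cis promoters); 24 h chemical exposure; total RNA → oligo(dT) RT → PCR → 6-FAM labelling → HpaI cut → CE; bidirectional fit vs DMSO.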

Measured: outcome

OCCCCC(F)(F)C(F)(F)C(F)(F)C(F)(F)F
not listed: [19] | [20]
inactive: all other assays above

Cc1cc(C)c(O)c(C(C)(C)C)c1
not listed: [19] | [20]
inactive: all other assays above

Nc1c(Br)cc([N+](=O)[O-])cc1Br
not listed: [16]
inactive: all other assays above

Brc1ccccn1
not listed: [16] | [20]
inactive: all other assays above

OCC(O)CC(F)(F)C(F)(F)C(F)(F)C(F)(F)F (stereo not drawn)
not listed: [20]
inactive: all other assays above

O=S(=O)(O)CCC(F)(F)C(F)(F)C(F)(F)C(F)(F)F
not listed: [16] | [20]
inactive: all other assays above

CCCCCC/C=C/CCCCCCCC(=O)O
not listed: [20]
inactive: all other assays above

OCC1CCCO1 (stereo not drawn)
not listed: [20]
inactive: all other assays above
